The results in this text go back to PubChem BioAssay.

Structures are written as SMILES. Inconclusive results are not listed. Active and inactive are the calls of the source.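 Rule for the calls, unless noted: active = aptamer binding inhibition above 30%, about 3 SD of noise from non-fluorescent compounds; inactive = inhibition at or below 30%.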

A short description of experiment [1]: rapamycin-like changes in RPL19A-GFP expression – cell-based, S. cerevisiae, multiplex flow cytometry, primary screen (AID 1862; in the data active = percent of DMSO control GFP below about 86%;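 note: lower values mimic rapamycin by blocking the RPL19A rise seen in DMSO cells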). The conditions noted are these: S. cerevisiae RPL19A-GFP strain, flow cytometry fluorescence, 3 h; at 10 µM; stronger effect = lower value.
Experiment [2] is described as follows: TOR pathway GLN3 branch reporter MEP2-GFP changes – S. cerevisiae, multiplex flow cytometry, primary screen (AID 1867;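 active = GFP response, as percent of the DMSO control, above the screen-wide mean plus 3 SD, about 139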;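 note: median GFP channel fluorescence of barcode-gated MEP2-GFP cells measured by flow cytometry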). The conditions noted are these: S. cerevisiae MEP2-GFP strain, 3 h, at 10 µM, stronger effect = higher value, 100% means same as DMSO wells. In general terms: In flow cytometry, cells or beads pass a laser one at a time.
Experiment [3] can be described thus: TOR pathway RTG branch CIT2 reporter changes – S. cerevisiae, GFP fusion, multiplex flow cytometry, primary screen (AID 1870;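 active = percent response above a set limit, the screen-wide mean plus 3 SD, cut at about 130% in these data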;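 note: barcoded CIT2-GFP strain pooled with four other GFP strains with rapamycin as positive control; median GFP fluorescence per well over plate mean of DMSO wells so 100% = DMSO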). The conditions noted are these: S. cerevisiae CIT2-GFP expression, 3 h, at 10 µM, stronger effect = higher value.
The nature of experiment [4]: TOR pathway LAP4-GFP level changes – S. cerevisiae, multiplex flow cytometry, primary screen (AID 1873;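 active = GFP signal, as percent of the solvent control, above the screen mean plus 3 SD, about 149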). The conditions noted are these: S. cerevisiae LAP4-GFP expression, 3 h, at 10 µM, stronger effect = higher value.
The nature of experiment [5]: yeast AGP1-GFP level changes, GLN3 branch – cell-based, multiplex flow cytometry, S. cerevisiae, primary screen (AID 1887;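 active = GFP signal above the screen-wide mean plus 3 SD, that is over about 124.5% of the solvent control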;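 note: AGP1-GFP fusion strain of S. cerevisiae within a five-strain barcoded multiplex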). The conditions noted are these: 3 h, at 10 µM, stronger effect = higher value.
The nature of experiment [6]: reduced mouse 2C T cell binding to pMHC/ICAM-1 vesicles – MLPCN validation set, flow cytometry, LFA-1/ICAM-1 modulator project, pilot screen (AID 2523;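 active = response below a set limit, under 55% cells CD8-positive and vesicle-bound, and CD8 cells' 90th-percentile brightness under 279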;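 for vesicle binding response: mean PE anti-B7-1 fluorescence of CD8+ cells relative to row control; 100% = QL9-loaded vesicles with DMSO vehicle in the same plate row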). The conditions noted are these: 2C mouse CD8+ T cells, at 7 µM, stronger effect = lower value; double positive events: measured here: CD8+/vesicle+ event percentage.
Experiment [7] has as its target Integrin beta-1 (Homo sapiens) + Integrin alpha-4 (Homo sapiens) (UniProt P13612+P05556). Description: alpha4beta1 integrin LIBS antibody binding reduction – U937 cells, HUTS-21 mAb, flow cytometry, validation set, VLA-4 allosteric modulator project, pilot screen (AID 2674;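 active = inhibition above 50%, about 3 SD of the validation set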;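 note: antibody binding induced by the VLA-4 ligand LDV present at three times its Kd; 0% = LDV ligand with antibody and no compound and 100% = antibody without LDV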). The conditions noted are these: HUTS-21 LIBS mAb binding, at 6.7 µM, stronger effect = higher value, binding induced by LDV ligand.

The nature of experiment [8]: calorie-restriction mimetic ROS inhibitors, yeast – validation compound set, pilot screen (AID 2706;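 active = superoxide response below 65% of plate, a cut near 3 SD across the whole screen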;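 note: yeast exposed to compound for one week at 30 degrees C before staining; 100% = mean of all compound wells on the same plate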). The conditions noted are these: S. cerevisiae aging, superoxide DHE fluorescence; at 10 µM; stronger effect = lower value.
In experiment [9] the target is Beta-adrenergic receptor kinase 1 (Homo sapiens) (UniProt P25098). Description: GRK2 binders displacing RNA aptamer, biochemical, validation, human GRK2, bead flow cytometry (AID 488806). The conditions noted are these: bead-bound GRK2, FAM-aptamer displacement, at 10 µM, stronger effect = higher value.
Chain of Beta-adrenergic receptor kinase 1 (Homo sapiens) (P25098 whole entry, looked up): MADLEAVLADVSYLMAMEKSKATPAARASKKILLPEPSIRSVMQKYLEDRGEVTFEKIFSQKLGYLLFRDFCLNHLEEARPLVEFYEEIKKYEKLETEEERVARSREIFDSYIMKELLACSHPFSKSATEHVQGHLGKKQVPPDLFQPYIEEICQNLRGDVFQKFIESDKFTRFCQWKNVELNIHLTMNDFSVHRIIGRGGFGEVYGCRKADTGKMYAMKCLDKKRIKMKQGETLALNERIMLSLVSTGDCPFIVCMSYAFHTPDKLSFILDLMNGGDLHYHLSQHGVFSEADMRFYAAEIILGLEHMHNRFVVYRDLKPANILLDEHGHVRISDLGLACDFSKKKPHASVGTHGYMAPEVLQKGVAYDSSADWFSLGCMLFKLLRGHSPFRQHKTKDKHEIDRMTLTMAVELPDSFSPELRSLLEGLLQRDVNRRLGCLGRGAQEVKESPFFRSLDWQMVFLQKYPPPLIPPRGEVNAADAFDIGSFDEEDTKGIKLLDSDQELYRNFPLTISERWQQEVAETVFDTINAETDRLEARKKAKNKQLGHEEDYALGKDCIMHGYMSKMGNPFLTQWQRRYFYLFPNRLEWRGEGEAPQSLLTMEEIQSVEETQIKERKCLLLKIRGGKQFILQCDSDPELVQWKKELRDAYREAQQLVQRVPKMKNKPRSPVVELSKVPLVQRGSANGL
Experiment [10] has as its target Beta-2 adrenergic receptor (Homo sapiens) (UniProt P07550). Description: agonist-induced loss of surface beta2AR – cell-based, FAP fluorogen, flow cytometry, validation set, pilot screen (AID 504459;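 active = percent response above 42, roughly 3 SD of non-fluorescent test compounds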;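 note: agonist-driven loss of surface beta2AR via internalization measured by FAP dye flow cytometry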). The conditions noted are these: Am2.2-beta2AR cells, at 10 µM, stronger effect = higher value.
Experiment [11] concerns the target AP-2 complex subunit beta (Homo sapiens) (UniProt P63010). Description: beta-arrestin/AP2 interaction blockers – biochemical, validation set, GST-AP2 beads, flow cytometry, pilot screen (AID 504541;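 active = inhibition above 54%, about 3 SD of non-fluorescent compounds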;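 note: AP2 carries R879A mutation and is captured from E. coli lysate; bead-bound FITC arrestin peptide fluorescence measuring arrestin peptide binding to AP2; 0% = DMSO wells and 100% = excess unlabeled arrestin peptide control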). The conditions noted are these: FITC arrestin peptide, at 10 µM, stronger effect = higher value, AP2 beta2 appendage fragment, R879A mutant.
Experiment [12] in a line: cytosolic pH regulators acting via V-ATPase – S. cerevisiae, pHLuorin, HTS validation (AID 504600; in the data active = response above about 15%;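 note: plate controls were DMSO for no effect and reference compound for full effect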). The conditions noted are these: V-ATPase proton transport, at 10 µM, stronger effect = higher value.
The test system of experiment [13] is anti-desmoglein-3 scFv antibody binding to human DSG3. Description: blockers of pathogenic pemphigus antibody–desmoglein-3 binding – biochemical, validation compound set, bead-based, flow cytometry, pilot screen (AID 588368;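 active = binding below the plate cutoff, the plate median minus 3 SD, with a reading above zero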;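 note: signal is the median channel fluorescence of bead-bound GFP antibody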). The conditions noted are these: Protein G beads, DSG3-Fc, scFv-GFP binding, at 10 µM, stronger effect = lower value.
Experiment [14] can be described thus: Nile Red efflux blockade in pump-expressing yeast – validation compound set, multiplex, phenotypic, pilot screen (AID 588506;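 active = efflux inhibition above 0.42, the validation set average plus 4 SD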;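 note: Nile Red retained in cells so higher fluorescence means more efflux inhibition; 0 = negative control wells and 1 = enniatin B 25 µM full block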). The conditions noted are these: S. cerevisiae pump-expressing triplex, Nile Red efflux flow cytometry; at 10 µM; stronger effect = higher value; the pumps come from Candida albicans.
Experiment [15] addresses ATP-binding cassette sub-family B member 6 (Homo sapiens) (UniProt Q9NP58). Description: blockers of ABCB6-driven porphyrin uptake – K562-ABCB6 cells, flow cytometry, validation set, pilot screen (AID 588550;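 active = inhibition above the screen-wide mean plus 3 SD, about 51%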;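 note: 0% = DMSO wells and 100% = benzethonium chloride 70 µM positive control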). The conditions noted are these: K562-ABCB6 porphyrin accumulation, 1 h, at 10 µM, stronger effect = higher value.
Experiment [16] is described as follows: AML differentiation inducers, ER-HoxA9 marrow cells – cell-based, GFP/MAC1 double positive, flow cytometry, validation set, primary screen (AID 588685;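 active = differentiation response of at least 50%, scaled between solvent and reference control, from cells with both markers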;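 note: compound exposure lasts four days before antibody staining and flow analysis; 0% = DMSO wells and 100% = 5 µM fulvestrant positive control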). The conditions noted are these: stronger effect = higher value, normalized: vehicle 0, fulvestrant 100.

Chain of Beta-2 adrenergic receptor (Homo sapiens) (P07550 whole entry, looked up): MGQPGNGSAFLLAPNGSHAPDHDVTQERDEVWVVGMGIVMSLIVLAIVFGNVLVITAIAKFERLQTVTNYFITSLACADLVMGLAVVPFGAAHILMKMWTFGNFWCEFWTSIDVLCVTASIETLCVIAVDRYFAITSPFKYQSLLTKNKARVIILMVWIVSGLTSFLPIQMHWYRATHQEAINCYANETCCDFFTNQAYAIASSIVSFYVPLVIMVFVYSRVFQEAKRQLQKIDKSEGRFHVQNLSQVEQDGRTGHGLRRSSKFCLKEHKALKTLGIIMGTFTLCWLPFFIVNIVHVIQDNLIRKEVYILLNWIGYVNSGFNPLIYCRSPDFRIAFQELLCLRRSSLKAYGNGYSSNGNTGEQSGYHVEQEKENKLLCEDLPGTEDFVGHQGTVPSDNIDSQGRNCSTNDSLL
Chain of ATP-binding cassette sub-family B member 6 (Homo sapiens) (Q9NP58 whole entry, looked up): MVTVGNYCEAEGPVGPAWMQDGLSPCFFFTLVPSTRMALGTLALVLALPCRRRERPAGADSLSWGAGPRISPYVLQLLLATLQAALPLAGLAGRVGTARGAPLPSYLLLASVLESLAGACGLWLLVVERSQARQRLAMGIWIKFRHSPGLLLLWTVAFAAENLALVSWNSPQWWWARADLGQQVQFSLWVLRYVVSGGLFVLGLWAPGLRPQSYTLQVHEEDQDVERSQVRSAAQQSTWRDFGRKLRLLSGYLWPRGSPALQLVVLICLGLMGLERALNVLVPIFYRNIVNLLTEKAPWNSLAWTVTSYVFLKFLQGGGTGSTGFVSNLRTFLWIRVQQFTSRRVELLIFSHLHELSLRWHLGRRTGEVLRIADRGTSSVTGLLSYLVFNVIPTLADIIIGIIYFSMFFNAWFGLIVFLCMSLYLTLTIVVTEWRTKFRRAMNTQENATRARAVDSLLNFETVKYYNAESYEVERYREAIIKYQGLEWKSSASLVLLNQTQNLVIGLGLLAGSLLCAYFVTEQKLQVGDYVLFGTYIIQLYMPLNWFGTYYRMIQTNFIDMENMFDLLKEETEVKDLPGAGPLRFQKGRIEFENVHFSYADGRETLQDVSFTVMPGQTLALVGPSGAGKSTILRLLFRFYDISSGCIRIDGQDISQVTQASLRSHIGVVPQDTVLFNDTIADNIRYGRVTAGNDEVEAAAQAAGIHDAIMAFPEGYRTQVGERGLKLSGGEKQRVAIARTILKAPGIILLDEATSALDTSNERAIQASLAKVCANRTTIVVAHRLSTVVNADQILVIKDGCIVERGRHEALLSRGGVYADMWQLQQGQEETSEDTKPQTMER
Chain of AP-2 complex subunit beta (Homo sapiens) (P63010 whole entry, looked up, the tested form may be a part, one chain of several): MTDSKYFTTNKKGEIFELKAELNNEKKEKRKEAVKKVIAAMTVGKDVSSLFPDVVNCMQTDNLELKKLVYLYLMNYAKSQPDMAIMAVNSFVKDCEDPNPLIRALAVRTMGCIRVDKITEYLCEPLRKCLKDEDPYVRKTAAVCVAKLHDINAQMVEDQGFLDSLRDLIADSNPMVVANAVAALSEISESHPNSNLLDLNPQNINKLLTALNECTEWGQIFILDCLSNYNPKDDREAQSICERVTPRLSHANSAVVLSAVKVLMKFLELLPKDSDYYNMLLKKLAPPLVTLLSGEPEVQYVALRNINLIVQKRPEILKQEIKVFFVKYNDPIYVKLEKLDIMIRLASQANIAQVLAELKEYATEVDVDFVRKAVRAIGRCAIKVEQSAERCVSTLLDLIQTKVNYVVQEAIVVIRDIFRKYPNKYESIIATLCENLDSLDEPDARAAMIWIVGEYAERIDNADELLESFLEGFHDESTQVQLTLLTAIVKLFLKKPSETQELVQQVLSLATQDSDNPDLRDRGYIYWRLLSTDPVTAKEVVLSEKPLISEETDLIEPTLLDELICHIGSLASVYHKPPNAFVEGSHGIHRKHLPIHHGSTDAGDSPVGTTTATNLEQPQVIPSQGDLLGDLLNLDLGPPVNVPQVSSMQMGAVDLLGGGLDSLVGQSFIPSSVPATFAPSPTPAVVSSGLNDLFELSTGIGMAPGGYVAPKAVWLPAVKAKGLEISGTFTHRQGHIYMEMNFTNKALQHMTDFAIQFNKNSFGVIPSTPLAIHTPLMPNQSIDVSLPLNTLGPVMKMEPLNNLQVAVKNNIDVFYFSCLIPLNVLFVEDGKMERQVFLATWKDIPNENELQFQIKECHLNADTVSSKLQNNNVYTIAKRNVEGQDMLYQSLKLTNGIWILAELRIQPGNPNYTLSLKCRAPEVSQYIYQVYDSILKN
Chain of Integrin beta-1 (Homo sapiens) + Integrin alpha-4 (Homo sapiens) (P05556 whole entry, looked up): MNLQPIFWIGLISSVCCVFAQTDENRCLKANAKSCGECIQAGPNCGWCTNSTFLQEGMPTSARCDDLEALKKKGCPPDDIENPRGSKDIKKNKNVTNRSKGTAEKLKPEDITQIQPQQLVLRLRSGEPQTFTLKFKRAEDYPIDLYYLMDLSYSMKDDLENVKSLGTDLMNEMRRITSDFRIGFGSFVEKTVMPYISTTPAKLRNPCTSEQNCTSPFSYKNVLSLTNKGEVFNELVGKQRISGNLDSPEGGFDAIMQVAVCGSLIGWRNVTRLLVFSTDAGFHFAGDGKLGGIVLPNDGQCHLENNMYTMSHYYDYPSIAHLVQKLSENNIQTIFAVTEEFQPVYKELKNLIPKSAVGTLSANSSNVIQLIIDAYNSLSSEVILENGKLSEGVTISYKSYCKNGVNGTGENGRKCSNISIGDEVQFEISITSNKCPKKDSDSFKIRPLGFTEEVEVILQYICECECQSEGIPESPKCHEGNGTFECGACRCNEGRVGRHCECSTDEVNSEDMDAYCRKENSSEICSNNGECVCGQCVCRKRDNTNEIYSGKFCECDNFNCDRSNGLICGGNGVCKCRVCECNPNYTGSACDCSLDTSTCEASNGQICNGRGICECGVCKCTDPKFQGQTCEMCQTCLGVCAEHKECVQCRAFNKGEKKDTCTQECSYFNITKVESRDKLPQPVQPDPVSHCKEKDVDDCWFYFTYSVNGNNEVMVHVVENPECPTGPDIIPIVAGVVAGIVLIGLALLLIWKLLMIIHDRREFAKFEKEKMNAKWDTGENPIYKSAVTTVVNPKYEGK
Chain of Integrin beta-1 (Homo sapiens) + Integrin alpha-4 (Homo sapiens) (P13612 whole entry, looked up): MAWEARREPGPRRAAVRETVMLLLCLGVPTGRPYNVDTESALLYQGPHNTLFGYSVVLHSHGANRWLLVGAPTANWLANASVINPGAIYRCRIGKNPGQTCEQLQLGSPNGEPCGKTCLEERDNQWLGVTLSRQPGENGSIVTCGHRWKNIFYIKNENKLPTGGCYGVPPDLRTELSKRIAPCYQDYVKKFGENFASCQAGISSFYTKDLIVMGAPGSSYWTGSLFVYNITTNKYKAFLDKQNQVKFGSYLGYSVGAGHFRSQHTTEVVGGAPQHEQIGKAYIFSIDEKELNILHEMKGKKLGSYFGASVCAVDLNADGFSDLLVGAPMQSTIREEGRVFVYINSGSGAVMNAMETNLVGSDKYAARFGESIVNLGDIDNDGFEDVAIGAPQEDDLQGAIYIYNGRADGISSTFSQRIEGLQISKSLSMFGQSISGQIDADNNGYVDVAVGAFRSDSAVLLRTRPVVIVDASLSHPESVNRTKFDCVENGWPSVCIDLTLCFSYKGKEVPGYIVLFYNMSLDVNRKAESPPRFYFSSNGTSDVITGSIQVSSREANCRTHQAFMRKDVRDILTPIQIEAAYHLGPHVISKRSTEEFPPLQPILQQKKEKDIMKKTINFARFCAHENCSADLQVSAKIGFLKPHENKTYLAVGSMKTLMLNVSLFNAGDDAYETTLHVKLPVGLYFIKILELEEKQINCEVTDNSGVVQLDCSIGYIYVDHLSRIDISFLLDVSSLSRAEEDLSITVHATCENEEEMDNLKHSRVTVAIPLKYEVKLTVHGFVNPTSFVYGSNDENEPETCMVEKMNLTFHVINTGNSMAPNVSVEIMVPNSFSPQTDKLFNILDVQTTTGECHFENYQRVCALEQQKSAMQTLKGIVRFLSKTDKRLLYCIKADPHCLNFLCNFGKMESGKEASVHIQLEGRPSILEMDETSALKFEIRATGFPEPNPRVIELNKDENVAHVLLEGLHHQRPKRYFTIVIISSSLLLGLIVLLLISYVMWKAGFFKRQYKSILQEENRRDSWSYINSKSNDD

Regarding `COc1ccc(N2C(=O)C3C(C2=O)C(C(=O)c2ccccc2)N2CCCC32)cc1` (stereo not drawn), the percent of DMSO control GFP in experiment [1] was 98.6% (inactive). The GFP response vs DMSO in experiment [2] is 107% (inactive); in experiment [4] it was 122% (inactive). The percent response of DMSO control in experiment [3] is 84.4% (inactive). Besides, the GFP response, % of DMSO in experiment [5] is 95.7% (inactive). In experiment [6], this compound yielded a double positive events of 61.2%. The vesicle binding response in [6] was 241% (inactive). Moreover, the inhibition was -20.9% (inactive) in experiment [7], 4.51% (inactive) in experiment [11] and -7% (inactive) in [15]. In addition, in experiment [8], the superoxide response (% of plate) was 102% (inactive). Besides, in experiment [9], the aptamer binding inhibition is 5% (inactive). For the same compound, the response in [10] is 37.4% (inactive); in experiment [12] it was -0.56% (inactive). The binding (% of control) in experiment [13] was 100% (inactive). In addition, the efflux inhibition (fraction of control) in [14] is -0.24 (inactive). In addition, the differentiation response in [16] was 12% (inactive).

As to `CC(=O)Oc1c2occc2cc2ccc(=O)oc12`, the percent of DMSO control GFP in [1] was 98.4% (inactive). The GFP response vs DMSO in [2] was 103% (inactive); in experiment [4], 114% (inactive). The percent response of DMSO control in [3] is 87.2% (inactive). In [5], the GFP response, % of DMSO is 98.9% (inactive). This compound also had a double positive events in experiment [6] of 57.9%. The vesicle binding response in experiment [6] is 140% (inactive). In addition, the inhibition in experiment [7] was -11.3% (inactive); in experiment [11] it was 7.26% (inactive); in [15], 8% (inactive). In addition, the superoxide response (% of plate) in experiment [8] was 101% (inactive). Moreover, the aptamer binding inhibition in experiment [9] is 3% (inactive). In addition, the response is 9.55% (inactive) in experiment [10] and -2.03% (inactive) in experiment [12]. In experiment [13], the binding (% of control) was 101% (inactive). In experiment [14], the efflux inhibition (fraction of control) was 0.51 (active). For the same compound, in experiment [16], the differentiation response was 10.4% (inactive).

Take `O=C(c1cc2cc(Br)ccc2o1)N1CCCC1`: the percent of DMSO control GFP in experiment [1] is 101% (inactive). Also, the GFP response vs DMSO was 106% (inactive) in experiment [2] and 139% (inactive) in experiment [4]. Besides, the percent response of DMSO control in experiment [3] is 97.6% (inactive). The GFP response, % of DMSO in experiment [5] was 99.4% (inactive). In experiment [6], the double positive events turned out to be 56.9%. In addition, in experiment [6], the vesicle binding response is 146% (inactive). In addition, the values for the inhibition in [7], in experiment [11] and in [15] were -5.11% (inactive), -6.7% (inactive) and 9% (inactive), respectively. Besides, the superoxide response (% of plate) in [8] was 93.6% (inactive). The aptamer binding inhibition in [9] was 0% (inactive). The response in experiment [10] was -10.4% (inactive); in experiment [12] it was 0.97% (inactive). In [13], the binding (% of control) is 103% (inactive). For the same compound, the efflux inhibition (fraction of control) in [14] is -0.07 (inactive). The differentiation response in experiment [16] is -3.11% (inactive).

Consider `COc1cc2oc(-c3ccc(O)cc3)cc(=O)c2c(OC)c1O`, for which the percent of DMSO control GFP in experiment [1] was 100% (inactive). The results for the GFP response vs DMSO in experiment [2] and in experiment [4] were 101% (inactive) and 88.2% (inactive), respectively. For the same compound, the percent response of DMSO control in experiment [3] is 104% (inactive). The GFP response, % of DMSO in experiment [5] was 98% (inactive). The same compound showed a double positive events in experiment [6] of 56.3%. Further, the vesicle binding response in experiment [6] is 118% (inactive). Besides, the inhibition was -11.8% (inactive) in experiment [7], -0.6% (inactive) in [11] and 0% (inactive) in experiment [15]. Further, the superoxide response (% of plate) in [8] is 107% (inactive). For the same compound, in experiment [9], the aptamer binding inhibition was 3% (inactive). The results for the response in [10] and in experiment [12] were -2.51% (inactive) and -4.25% (inactive), respectively. Moreover, the binding (% of control) in experiment [13] was 100% (inactive). The efflux inhibition (fraction of control) in experiment [14] is -0.16 (inactive). Besides, in experiment [16], the differentiation response was 8.59% (inactive).

One may read the inhibition as the change of the read-out against control, counted positive when it falls.
